Data reported in PubChem BioAssay (NCATS).
Unmarked numbers belong to inactive results. Records with an inconclusive call do not appear. Entries that show only a call come without a potency. Activity calls are given as the source filed them. The call rests on the fitted dose curve; in most records, active means well fitted curve in the direction sought with a large enough effect; inconclusive means small, poorly fitted or top-dose-only effect, or another doubt; inactive means no such curve, though single readings can be large; an effect the other way counts as inactive or inconclusive. Where a SMILES comes first, the peptide text is derived from it. [ ]: non-standard residue; d: D form. ξ: configuration not given here. ξTyr(βOH) = NC(C(=O)O)C(O)c1ccc(O)cc1

Key:
[1] = molecular target: Glutathione peroxidase 1 (Homo sapiens) (UniProt P07203); experiment: Primary qHTS Assay for Inhibitors of Recombinant Selenoprotein Glutathione Peroxidase 1 (GPX1) (AID 1845191); further: nearly all actives have a fitted effect of over 65% in size
Procedure, shortened: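 GR-coupled readout: NADPH consumption tracked by fluorescence, ex 340/em 450 nm, at t=0 and after 15 min at RT. Final mix 10 nM GPX1, 1 mM GSH, 0.5 mM CHP, 0.5 mM NADPH, 100 nM GR, 0.01% BSA, following 30 min enzyme–compound preincubation.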

[2] = molecular target: Phospholipid hydroperoxide glutathione peroxidase GPX4 (Homo sapiens) (UniProt P36969); experiment: Primary qHTS Assay for Inhibitors of Recombinant Selenoprotein Glutathione Peroxidase 4 (GPX4) (AID 1845192); further: nearly all actives have a fitted effect of over 65% in size; on activity change, negative = inhibition: series mostly up to about 50 µM
Procedure, shortened: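 Steps: GPX4 plus compound, 30 min RT; add GR/GSH/NADPH master mix; start with cumene hydroperoxide; read 340/450 nm fluorescence at 0 and 15 min. Finals were 200 nM GPX4, 1 mM GSH, 0.5 mM CHP, 0.5 mM NADPH, 100 nM GR.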

[3] = molecular target: Luciferin 4-monooxygenase (Photinus pyralis) (UniProt P08659); experiment: Primary firefly luciferase (FLuc) qHTS assay for identification of artifact compounds. (AID 1845220); further: nearly all actives have a fitted effect of over 60% in size; on activity change, negative = inhibition: series mostly up to about 54 µM
Procedure, shortened: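 Enzymatic FLuc inhibition assay: compounds pre-exposed to luciferin/ATP (10 uM each) for 15 min, then purified P. pyralis enzyme at 10 nM added. Read-out: luminescence at 5 min.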

[4] = Primary fluorescence-based thiol-reactive (MSTI) qHTS assay for identification of artifact compounds. (AID 1845221); further: nearly all actives have a fitted effect of over 65% in size; further: potency means the concentration at half of the fitted maximal effect;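 on activity change, negative = thiol reactive: series mostly up to about 54 µM; thiol-reactive compounds lower the probe fluorescence signal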
Procedure, shortened: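 Compounds were incubated 1 h at room temperature in the dark with the MSTI probe (4 uM) in PBS pH 7.4, 2% DMSO. Signals were normalized between Acetyl-MSTI and MSTI.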

[5] = system: Nanoluciferase (engineered Oplophorus gracilirostris luciferase); experiment: Primary Nanoluciferase (NLuc) qHTS assay for identification of artifact compounds. (AID 1845222);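 further: NLuc secreted into diluted conditioned medium of S16 cells; series mostly up to about 54 µM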
Procedure, shortened: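 S16 cell supernatant NLuc, 1:55; cpds qHTS; 15 min RT dark; Nano-Glo substrate 1:100, 5 min; luminescence; Hill fit of % inhibition.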

[6] = Primary redox qHTS assay for identification of artifact compounds. (AID 1845223)
Procedure, shortened: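 Redox-cycling detection via DTT (250 uM final) oxidation coupled to Amplex Red (25 uM)/HRP (250 mU/mL) in HBSS. 15 min preincubation plus 30 min after DTT, room temperature. Ex/Em 525/598 nm; 4-parameter Hill fit against DMSO and 10 uM DA3003.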

Chain of Glutathione peroxidase 1 (Homo sapiens) (P07203 whole entry, looked up): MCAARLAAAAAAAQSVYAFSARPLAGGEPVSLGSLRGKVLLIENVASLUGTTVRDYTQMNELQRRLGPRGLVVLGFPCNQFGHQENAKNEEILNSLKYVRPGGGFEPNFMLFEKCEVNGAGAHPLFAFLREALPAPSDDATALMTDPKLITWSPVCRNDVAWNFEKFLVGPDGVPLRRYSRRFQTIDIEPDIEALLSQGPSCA
Chain of Phospholipid hydroperoxide glutathione peroxidase GPX4 (Homo sapiens) (P36969 whole entry, looked up): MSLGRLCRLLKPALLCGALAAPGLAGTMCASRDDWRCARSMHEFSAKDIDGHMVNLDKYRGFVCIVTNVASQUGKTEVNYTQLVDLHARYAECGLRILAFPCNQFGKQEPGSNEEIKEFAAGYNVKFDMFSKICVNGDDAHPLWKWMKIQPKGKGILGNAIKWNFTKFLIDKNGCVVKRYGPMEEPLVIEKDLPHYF

Structure (SMILES)	Potency [1]	Potency [2]	Potency [3]	Potency [4]	Potency [5]	Potency [6]	activity change, negative = inhibition [3]	activity change, negative = thiol reactive [4]	activity, negative = inhibition [5]	redox activity (% of DA3003) [6]
COCC1OC(n2cnc3c(=O)[nH]cnc32)C(O)C1O (centres undefined)	inactive	inactive	inactive	inactive	inactive	inactive				
CC1(C)CC[C@]2(C(=O)O[C@@H]3O[C@H](CO)[C@@H](O)[C@H](O)[C@H]3O)CC[C@]3(C)C(=CCC4[C@@]5(C)CC[C@H](O[C@H]6O[C@H](CO)[C@@H](O)[C@H](O[C@@H]7O[C@H](CO)[C@@H](O)[C@H](O)[C@H]7O)[C@H]6O)C(C)(C)C5CC[C@]43C)[C@@H]2C1 (some centres undefined)	inactive	inactive					0.281% [at 11.6 µM]	168% [at 11.5 µM]	-0.923% [at 11.6 µM]	12.2% [at 11.5 µM]
C[C@@H]1CC[C@]2(C(=O)O)CC[C@]3(C)C(=CCC4[C@@]5(C)C[C@@H](O)[C@@H](O)C(C)(C)C5CC[C@]43C)C2[C@]1(C)O (some centres undefined)	inactive	inactive	inactive	inactive	inactive	inactive				
Cc1ccc([C@@H]2CC=C(C(=O)O)[C@H](c3ccc(C(C)(C)C)cc3)N2S(=O)(=O)c2ccc(C)cc2)cc1	inactive	inactive	inactive	inactive	inactive	inactive				
Cc1nc2cc(-c3cc(F)cc(C#N)c3)ccc2s1	inactive	inactive	inactive	inactive	inactive	inactive				
CC1(C)CC2C3=CCC4[C@@]5(C)CC[C@H](OC6OCC(O)C(OC7OC(CO)C(O)C(O)C7O)C6O)C(C)(C)C5CC[C@@]4(C)[C@]3(C)C[C@H](O)[C@@]2(CO)[C@H](OC(=O)c2ccccc2)C1 (some centres undefined)	inactive	inactive					-8.37% [at 11.6 µM]	159% [at 11.5 µM]	-2.24% [at 11.6 µM]	-2.38% [at 11.5 µM]
COc1cc2c(cc1O)CC(O)(CO)C(CO)C2c1ccc(OC2OC(CO)C(O)C(O)C2O)c(OC)c1 (centres undefined)	inactive	inactive	inactive	10.3 µM (active)	inactive	inactive				
COc1cccc(C(=O)NCCNc2nc3cc(C)cc(C)c3cc2C#N)c1	inactive	inactive	inactive	inactive	inactive	inactive				
Cc1ccccc1NC(=O)Nc1ccc(CN2C(=O)N([C@@H](CC(C)C)C(=O)N[C@@H](CC(=O)O)c3ccccc3)C(=O)C2(C)C)cc1	inactive	inactive	inactive	inactive	inactive	inactive				
COc1c2cc(c(O[C@@H]3O[C@H](CO)[C@@H](O)[C@H](O)[C@H]3O)c1OC)CCCCC(O)CCc1ccc(O)c-2c1 (some centres undefined)	inactive	inactive	inactive	6.53 µM (active)	inactive	inactive				
Cc1noc2c1-c1ccccc1C(c1ccc(Cl)cc1)=N[C@H]2CC(N)=O	inactive	inactive	inactive	inactive	inactive	inactive				
O=S(=O)(O)c1ccc(Nc2ncnc3c2ncn3[C@@H]2O[C@H](CO)[C@@H](O)[C@H]2O)cc1	inactive	inactive	inactive	inactive	inactive	inactive				
CC(=O)OC12CC(C)C(O)C1/C=C(/COC1OC(CO)C(O)C(O)C1O)CCC1C(/C=C(\C)C2=O)C1(C)C (centres undefined)	inactive	inactive	inactive	inactive	inactive	inactive				
CC1(C)C[C@@H]2[C@H](C1)[C@@]1(C)C[C@]13C(O)OC[C@]3(O)[C@H]2O (some centres undefined)	inactive	inactive	inactive	inactive	inactive	inactive				
COc1cc(/C=C/C(=O)O)ccc1O[C@@H]1O[C@H](CO)[C@@H](O)[C@H](O)[C@H]1O[C@@H]1OC[C@](O)(CO)[C@H]1O	inactive	inactive	inactive	inactive	inactive	inactive				
CC1=C(CCC(C)O[C@@H]2O[C@H](CO)[C@@H](O)[C@H](O)[C@H]2O)C(C)(C)CC(O)C1 (some centres undefined)	inactive	inactive	inactive	5.85 µM (active)	inactive	inactive				
C/C=C(/C)C(=O)OC1C2OC2C2(CO2)C2C3OC(=O)C(C)C3CCC12C (centres undefined)	inactive	inactive	inactive	inactive	inactive	inactive				
Cc1cn(-c2cc(NC(=O)c3ccc(C)c(Nc4nccc(-c5cnccn5)n4)c3)cc(C(F)(F)F)c2)cn1	inactive	inactive	inactive	inactive	inactive	inactive				
O=C(O)CCc1cc2ccoc2cc1O[C@@H]1O[C@H](CO)[C@@H](O)[C@H](O)[C@H]1O	inactive	inactive	inactive	inactive	inactive	inactive				
CC(C)c1ccc2c(c1)C(O)CC1C(C)(C(=O)O)CCCC21C (centres undefined)	inactive	inactive	inactive	inactive	inactive	inactive				

Structure (SMILES)	Potency [1]	Potency [2]	Potency [3]	Potency [4]	Potency [5]	Potency [6]	activity change, negative = inhibition [3]	activity change, negative = thiol reactive [4]	activity, negative = inhibition [5]	redox activity (% of DA3003) [6]
CC1CC(=O)[C@]2(O)C(C(=O)OCCc3ccc(O)c(O)c3)=CO[C@@H](O[C@@H]3O[C@H](CO)[C@@H](O)[C@H](O)[C@H]3O)[C@H]12 (some centres undefined)	inactive	inactive	inactive	2.92 µM (active)	inactive	inactive				
O=C(O)CC(CCc1ccccc1)OC1OC(CO)C(O)C(O)C1O (centres undefined)	inactive	inactive	inactive	5.21 µM (active)	inactive	inactive				
O=C(O)CC1CCC(c2ccc(NC(=O)c3nnc(Nc4ccc(F)c(F)c4)o3)cc2)CC1 (centres undefined)	inactive	inactive	inactive	inactive	inactive	inactive				
CNc1nc(Nc2cn(C(C)(C)C#N)nc2C)ncc1C(F)(F)F	inactive	inactive	inactive	inactive	inactive	inactive				
CC(=O)C1CCC(=O)N1Cc1ccccc1 (centres undefined)	inactive	inactive	inactive	inactive	inactive	inactive				
CC(C)c1ccc2c(c1)C(O)CC1C(C)(CO)CCCC21C (centres undefined)	inactive	inactive	inactive	inactive	inactive	inactive				
CC(=O)O[C@H]1C[C@@H](O)C(C)(C)C2C[C@@H](OC(C)=O)[C@]3(C)C(CC[C@@]4(C)[C@H](c5ccoc5)OC(=O)[C@H]5O[C@]543)[C@]21C (some centres undefined)	inactive	inactive	inactive	inactive	inactive	inactive				
CC1=C2C(=O)C=C(CO[C@@H]3O[C@H](CO)[C@@H](O)[C@H](O)[C@H]3O)[C@@H]2[C@H]2OC(=O)[C@H](C)[C@@H]2[C@@H](O)C1	inactive	inactive	inactive	inactive	inactive	inactive				
CC(=C\C(C)O)/C=C(\C)C(=O)CC1CC(CC(N)=O)CC(=O)O1 (centres undefined)	inactive	inactive	inactive	inactive	inactive	inactive				
C/C=C(/C)C(=O)O[C@@H]1C[C@@H](OC(=O)/C(C)=C\C)[C@@]2(C)C3C(=O)C=C(C)C2C3C1(C)C	inactive	inactive	inactive	inactive	inactive	inactive				
CC(C)(O)[C@@H]1CC[C@]2(CO)[C@@H](O)CC[C@](C)(O)[C@H]2[C@@H]1O[C@@H]1O[C@H](CO)[C@@H](O)[C@H](O)[C@H]1O	inactive	inactive	inactive	inactive	inactive	inactive				
CCC(CC)CC1(C(=O)Nc2ccccc2SC(=O)C(C)C)CCCCC1	inactive	inactive	inactive	inactive	inactive	inactive				
CC(C)(O)C1CC=C(C(=O)OC[C@H]2O[C@@H](Oc3cc(C(=O)O)cc(O)c3O)[C@H](O)[C@@H](O)[C@@H]2O)CC1 (some centres undefined)	inactive	inactive	inactive	5.19 µM (active)	inactive	inactive				
C=C1C[C@]23C[C@H]1CC[C@H]2[C@]1(C)CC[C@H](O)[C@@](C)(C(=O)O)[C@H]1[C@@H]3C(=O)O	inactive	inactive	inactive	inactive	inactive	inactive				
C=Cc1ccc(O[C@@H]2O[C@H](CO[C@@H]3O[C@@H](C)[C@H](O)[C@@H](O)[C@H]3O)[C@@H](O)[C@H](O)[C@H]2O)cc1	inactive	inactive	inactive	11.6 µM (active)	inactive	inactive				
O=C(/C=C/c1ccc(O)c(O)c1)O[C@H]1[C@H](OC2CCCCC2O)O[C@H](CO)[C@@H](O)[C@@H]1O (some centres undefined)	inactive	inactive	inactive	2.07 µM (active)	inactive	inactive				
C/C=C/C=C/C(=O)OC1CC/C=C/C(O)C(O)C(CCC)OC1=O (centres undefined)	inactive	inactive	inactive	inactive	inactive	inactive				
CC(C)C1NC(=O)CNC(=O)C2CCCN2C(=O)C(Cc2c[nH]c3ccccc23)NC(=O)CNC(=O)C(C(O)c2ccc(O)cc2)NC(=O)CNC1=O (centres undefined) (cyclo(G[ξTyr(βOH)]GWPGV); configuration not given here)	inactive	inactive	inactive	inactive	inactive	inactive				
CC1(C)CC[C@]2(C(=O)O)CC[C@]3(C)C(=CCC4[C@@]5(C)C(=O)C[C@H](O)[C@@](C)(CO)C5CC[C@]43C)[C@@H]2C1 (some centres undefined)	inactive	inactive	inactive	inactive	inactive	inactive				
